Several values for one entry are separate records, joined by “and”; a condition that tells them apart may be missing. Equal entries are not always repeated. Inconclusive results are not listed. Activity calls are given as the source filed them. Unless noted, calls follow the shape of the dose curve; as a rule, active = well fitted curve in either direction with a large enough effect (not every such curve was filed as active); inconclusive = small, poorly fitted or top-dose-only effect, or another doubt; inactive = flat fitted curve, though single readings scatter.

The nature of assay [1]: AP1 Signaling Pathway (AID 357).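 Also: ME-180 reporter cells stimulated with EGF at its EC50 level; % is scaled to controls: 0 for no effect and ±100 for the full control effect.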 The procedure, abridged:
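First, ME-180 AP-1-bla cells were cultured overnight at 37 °C in low-serum Opti-MEM. Next, titrated compounds with EC50 EGF were incubated 5 hours. Finally, CCF4 was added for 2.5 hours and the 460/530 nm ratio recorded.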

The target of assay [2] is Cytochrome P450 1A2 (Homo sapiens) (UniProt P05177). As to the kind of experiment: p450-cyp1a2 (AID 410; calls by dose curve). Summed up:
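Luminescent readout of luciferin formed from Luciferin-ME by human CYP1A2; data normalized against complete inhibition by 57 uM furafylline. Enzyme 20nM, substrate 100uM at Km, 100mM KPO4 buffer, 60 min reaction at room temperature.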

A short description of assay [3]: Stat Signaling Pathway (AID 446).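 Also: ME-180 cervical cancer cells given 40 pM IL-6 alongside compound; SIE-controlled beta-lactamase reporter measured as 460/530 nm FRET emission ratio; % is scaled to controls: 0 for no effect and ±100 for the full control effect.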 The procedure, abridged:
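ME-180 cells carrying a SIE-driven beta-lactamase reporter are stimulated with 40 pM IL-6 for 5 h at 37C in the presence of compound. The 460/530 nm FRET substrate ratio is read after 2.5 h at RT. Data are normalised to 300 pM IL-6 and to 125 nM JAK inhibitor controls.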

The target of assay [4] is Glucocorticoid receptor (Homo sapiens) (UniProt P04150). As to the kind of experiment: GR-GFP Redistribution (AID 450;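 active = compounds whose dose series gives a full or clear partial fitted curve of increased nuclear translocation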; also: potency is read from the fitted curve at half-maximal effect). The note with it: U2OS GR-GFP nuclear translocation, laser cytometry, 2 h.
For assay [5] the target is unchanged. As to the kind of experiment: GR-EFC Redistribution (AID 451; calls by dose curve; also: potency is read from the fitted curve at half-maximal effect). The note with it: CHO-K1 GR-EFC translocation, beta-gal luminescence, 2 h. Summed up: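 CHO-K1 cells stably expressing nuclear-localized β-gal enzyme acceptor and GR fused C-terminally to the enzyme donor fragment; ligand-driven nuclear translocation restores β-gal by complementation. Compounds titrated up to 46 uM final, 2 h at 37 °C; luminescence read.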

Assay [6] has as its target Mitogen-activated protein kinase 10 (Mus musculus) (UniProt Q61831). Put plainly: JNK3 AlphaScreen Assay (AID 530).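 Also: kinase came from lysate of stimulated human HepG2 cells; signal reports phosphorylation of biotinylated GST-cJun 1-79 at Ser73 with 10 µM ATP; % is scaled to controls: 0 for no effect and ±100 for the full control effect.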 Summed up:
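Inhibitors reduce antibody binding to phosphorylated biotin-cJun, lowering AlphaScreen luminescence. Lysates from HepG2 cells pre-activated by IL-1beta plus TNF-alpha supplied JNK3; compounds were titrated.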
On the technique in general: Bead proximity is the source of the signal in Alpha formats.

In assay [7] the target is 3',5'-cyclic-AMP phosphodiesterase 4B (Homo sapiens) (UniProt Q07343). As to the kind of experiment: qHTS Assay for Inhibitors of PDE-IV (AID 607; active = well fitted activation curve with a large enough effect in the main read-out, with a control signal flat, not every such curve was filed as active; also: % of control where 0% means no effect). The procedure, abridged: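 HEK293 ACTOne cells with CNG channel (1000/well), endogenous PDE4; membrane potential dye, compounds up to 22.9 uM final. Fluorescence Ex 535/Em 590; RO 20-1724 (100 uM final) as reference.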
Background: In qHTS, concentration-response curves come from the screen itself.

Assay [8] can be described thus: qHTS Assay for Lipid Storage Modulators (AID 1519; calls by dose curve). The note with it: Drosophila S3 cells, BODIPY lipid droplet/cell ratio, laser cytometry, cells loaded with oleic acid; for activity change, negative = inhibition: at 25.7 µM (top of the series). Summed up:
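Cells seeded at 5,000 per well were treated with compounds over a concentration series and loaded with oleic acid (400 uM, as added). Lipid droplet fluorescence (488 nm excitation, 500-530 nm channel) was read by laser-scanning cytometry and normalized to 20 uM Triacsin C.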

Assay [9] has as its target Ubiquitin carboxyl-terminal hydrolase 1 (Homo sapiens) (UniProt O94782). Put plainly: Inhibitors of USP1/UAF1: Pilot qHTS (AID 504865; active = well fitted inhibition curve with a large enough effect;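 also: rhodamine fluorescence freed from ubiquitin-rhodamine substrate followed over time; top concentration of the series differs between compounds; % is scaled to controls: 0 for no effect and ±100 for the full control effect; nearly all actives have a fitted effect of over 35% in size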). Summed up:
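Kinetic fluorescence assay: 1nM USP1/UAF1, 15 min compound preincubation, then 150nM Ub-Rho; 480/540 nm.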

Assay [10] deals with Luciferin 4-monooxygenase (Photinus pyralis) (UniProt P08659). Put plainly: Biochemical firefly luciferase enzyme assay for NPC (AID 624030; active = well fitted inhibition curve with a large enough effect;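 also: purified P. pyralis luciferase at 10 nM with luciferin and ATP substrate; 0% = DMSO and -100% = full luciferase inhibition by PTC124 control; nearly all actives have a fitted effect of over 70% in size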). Summed up:
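Counter-screen for direct inhibition of the luciferase enzyme by approved-drug library compounds, run at 10 nM enzyme in 50 mM Tris acetate (final). Luminescence was read within 5 min of enzyme-buffer addition and normalized to PTC124 versus DMSO (0%).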

Assay [11] can be described thus: qHTS profiling for inhibitors of Plasmodium falciparum proliferation (AID 504749; active = well fitted inhibition curve with a large enough effect;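 also: 0% = DMSO vehicle and full inhibition = artemisinin control; nearly all actives have a fitted effect of over 60% in size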). The note with it: P. falciparum in erythrocytes, SYBR Green DNA, 72 h, at 28.7 µM (top of the series). Summed up:
(§1)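 Parasite proliferation within erythrocytes, 72 h exposure. Endpoint: SYBR Green I fluorescence after overnight lysis at room temperature. Controls: 0.29 uM artemisinin, DMSO.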

The subject of a further assay is 3D7. The assay is described as above. The conditions noted are these: P. falciparum in erythrocytes, SYBR Green DNA, 72 h; series mostly up to 28.7 µM. The procedure, abridged: as §1
Another assay deals with C2A. The description is as above. The conditions noted are these: P. falciparum in erythrocytes, SYBR Green DNA, 72 h; series mostly up to 28.7 µM. The procedure, abridged:
as §1

In another assay the test system is CP211. The assay is described as above. The note with it: P. falciparum in erythrocytes, SYBR Green DNA, 72 h; series mostly up to 28.7 µM. Summed up:
as §1

The next assay relates to CP217. Described as above. The conditions noted are these: P. falciparum in erythrocytes, SYBR Green DNA, 72 h; series mostly up to 28.7 µM. Summed up: as §1
A further assay concerns CP252. The assay is described as above. The note with it: P. falciparum in erythrocytes, SYBR Green DNA, 72 h; series mostly up to 12.8 µM. Summed up:
as §1

The subject of a further assay is CP262. Described as above. The note with it: P. falciparum in erythrocytes, SYBR Green DNA, 72 h; series mostly up to 28.7 µM. Summed up:
as §1

For another assay, the system named is CP286. Described as above. The note with it: P. falciparum in erythrocytes, SYBR Green DNA, 72 h; series mostly up to 28.7 µM. The procedure, abridged:
as §1

The next assay has as its system ECU. Described as above. The note with it: P. falciparum in erythrocytes, SYBR Green DNA, 72 h; series mostly up to 28.7 µM. The procedure, abridged: as §1
Assay [12] can be described thus: NFAT Signaling Pathway (AID 444).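 Also: carbachol stimulus at about its EC50 of 1 µM final; % is scaled to controls: 0 for no effect and ±100 for the full control effect.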 The note with it: Jurkat NFAT-bla M1, carbachol, beta-lactamase ratio, 5 h; at 17.2 µM (top of the series). The procedure, abridged: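 Jurkat cells carrying an NFAT-driven β-lactamase reporter and co-transfected muscarinic M1 receptor were treated with compound plus carbachol (1 uM final, an EC50 level) for 5 h at 37 °C. CCF4 loading followed for 1 h at RT; 460/530 nm ratio gave %activity.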

Setting [13] is: measured here: cell count channel max response.
[14] abbreviates: measured here: lipid channel max response.

Sequence of Ubiquitin carboxyl-terminal hydrolase 1 (Homo sapiens) (O94782 whole entry, looked up): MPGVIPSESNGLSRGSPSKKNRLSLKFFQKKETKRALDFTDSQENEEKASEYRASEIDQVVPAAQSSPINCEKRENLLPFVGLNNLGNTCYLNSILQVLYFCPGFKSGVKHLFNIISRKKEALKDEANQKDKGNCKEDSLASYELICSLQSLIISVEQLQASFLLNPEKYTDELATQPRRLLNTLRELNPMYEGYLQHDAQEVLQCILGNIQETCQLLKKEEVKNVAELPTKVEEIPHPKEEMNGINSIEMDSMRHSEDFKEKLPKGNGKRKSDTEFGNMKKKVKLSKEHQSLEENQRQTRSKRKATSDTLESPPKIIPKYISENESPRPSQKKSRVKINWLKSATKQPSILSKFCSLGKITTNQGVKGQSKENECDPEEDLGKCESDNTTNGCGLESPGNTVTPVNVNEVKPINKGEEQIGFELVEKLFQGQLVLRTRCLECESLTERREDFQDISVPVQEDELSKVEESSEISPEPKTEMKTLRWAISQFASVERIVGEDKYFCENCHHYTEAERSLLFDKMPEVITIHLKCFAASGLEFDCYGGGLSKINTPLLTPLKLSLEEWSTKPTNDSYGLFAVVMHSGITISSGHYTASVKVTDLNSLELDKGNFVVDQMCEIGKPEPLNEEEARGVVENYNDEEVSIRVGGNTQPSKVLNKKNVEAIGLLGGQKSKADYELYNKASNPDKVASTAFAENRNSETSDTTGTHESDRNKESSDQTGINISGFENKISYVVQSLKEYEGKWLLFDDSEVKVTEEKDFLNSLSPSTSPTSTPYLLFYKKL
Sequence of Glucocorticoid receptor (Homo sapiens) (P04150 whole entry, looked up, the tested form may be a part): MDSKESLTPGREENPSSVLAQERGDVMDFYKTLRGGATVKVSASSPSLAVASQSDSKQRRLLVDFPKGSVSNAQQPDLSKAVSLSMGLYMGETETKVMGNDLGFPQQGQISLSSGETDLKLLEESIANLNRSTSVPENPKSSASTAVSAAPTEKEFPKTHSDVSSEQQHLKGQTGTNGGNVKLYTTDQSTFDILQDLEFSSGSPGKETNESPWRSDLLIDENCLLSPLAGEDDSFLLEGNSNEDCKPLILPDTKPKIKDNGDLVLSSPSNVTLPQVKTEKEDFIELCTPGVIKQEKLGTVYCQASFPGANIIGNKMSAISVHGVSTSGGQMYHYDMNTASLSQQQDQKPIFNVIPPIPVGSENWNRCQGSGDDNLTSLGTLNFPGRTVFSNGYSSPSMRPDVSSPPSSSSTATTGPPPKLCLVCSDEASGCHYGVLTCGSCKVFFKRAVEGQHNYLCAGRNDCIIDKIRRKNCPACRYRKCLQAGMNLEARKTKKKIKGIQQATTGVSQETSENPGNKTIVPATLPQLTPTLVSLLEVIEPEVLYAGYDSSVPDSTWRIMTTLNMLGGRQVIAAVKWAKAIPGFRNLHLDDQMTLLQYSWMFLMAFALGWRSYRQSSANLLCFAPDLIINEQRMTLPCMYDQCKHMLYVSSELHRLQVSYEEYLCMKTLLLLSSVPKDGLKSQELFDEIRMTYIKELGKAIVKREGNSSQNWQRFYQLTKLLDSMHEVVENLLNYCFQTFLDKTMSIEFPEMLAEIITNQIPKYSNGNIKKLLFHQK
Sequence of Cytochrome P450 1A2 (Homo sapiens) (P05177 whole entry, looked up): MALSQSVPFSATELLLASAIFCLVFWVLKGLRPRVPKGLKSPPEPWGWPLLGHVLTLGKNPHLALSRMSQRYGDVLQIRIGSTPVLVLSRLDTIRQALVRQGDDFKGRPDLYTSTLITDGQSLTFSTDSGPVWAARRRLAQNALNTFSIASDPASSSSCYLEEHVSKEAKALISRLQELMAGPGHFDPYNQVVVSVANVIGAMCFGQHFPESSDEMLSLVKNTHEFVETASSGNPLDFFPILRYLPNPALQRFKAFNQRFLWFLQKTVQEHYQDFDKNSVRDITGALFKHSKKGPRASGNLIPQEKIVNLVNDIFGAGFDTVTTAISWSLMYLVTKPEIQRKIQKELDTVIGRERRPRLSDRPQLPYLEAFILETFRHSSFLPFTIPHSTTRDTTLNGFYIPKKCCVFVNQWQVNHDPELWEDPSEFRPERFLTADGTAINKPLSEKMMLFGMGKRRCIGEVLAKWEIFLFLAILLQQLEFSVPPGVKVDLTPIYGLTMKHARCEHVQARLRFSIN
Sequence of 3',5'-cyclic-AMP phosphodiesterase 4B (Homo sapiens) (Q07343 whole entry, looked up): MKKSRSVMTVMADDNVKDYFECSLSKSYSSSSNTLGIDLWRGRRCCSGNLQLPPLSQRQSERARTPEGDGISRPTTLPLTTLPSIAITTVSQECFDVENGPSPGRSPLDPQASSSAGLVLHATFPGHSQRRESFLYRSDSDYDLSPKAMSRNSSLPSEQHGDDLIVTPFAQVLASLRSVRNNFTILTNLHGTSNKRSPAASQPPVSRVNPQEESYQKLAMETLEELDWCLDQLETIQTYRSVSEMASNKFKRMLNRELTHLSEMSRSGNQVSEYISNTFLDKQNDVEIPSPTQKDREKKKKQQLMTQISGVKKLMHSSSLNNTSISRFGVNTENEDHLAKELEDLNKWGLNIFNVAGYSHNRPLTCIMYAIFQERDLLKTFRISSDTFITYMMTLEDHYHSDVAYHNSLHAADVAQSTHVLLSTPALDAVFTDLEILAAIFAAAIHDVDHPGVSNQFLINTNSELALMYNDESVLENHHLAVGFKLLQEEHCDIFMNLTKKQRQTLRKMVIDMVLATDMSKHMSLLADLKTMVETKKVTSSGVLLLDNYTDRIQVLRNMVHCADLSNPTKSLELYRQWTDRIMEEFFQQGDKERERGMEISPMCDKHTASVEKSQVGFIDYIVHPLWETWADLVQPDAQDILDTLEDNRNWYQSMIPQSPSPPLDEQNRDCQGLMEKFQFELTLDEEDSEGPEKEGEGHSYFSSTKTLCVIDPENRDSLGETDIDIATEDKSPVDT
Sequence of Luciferin 4-monooxygenase (Photinus pyralis) (P08659 whole entry, looked up): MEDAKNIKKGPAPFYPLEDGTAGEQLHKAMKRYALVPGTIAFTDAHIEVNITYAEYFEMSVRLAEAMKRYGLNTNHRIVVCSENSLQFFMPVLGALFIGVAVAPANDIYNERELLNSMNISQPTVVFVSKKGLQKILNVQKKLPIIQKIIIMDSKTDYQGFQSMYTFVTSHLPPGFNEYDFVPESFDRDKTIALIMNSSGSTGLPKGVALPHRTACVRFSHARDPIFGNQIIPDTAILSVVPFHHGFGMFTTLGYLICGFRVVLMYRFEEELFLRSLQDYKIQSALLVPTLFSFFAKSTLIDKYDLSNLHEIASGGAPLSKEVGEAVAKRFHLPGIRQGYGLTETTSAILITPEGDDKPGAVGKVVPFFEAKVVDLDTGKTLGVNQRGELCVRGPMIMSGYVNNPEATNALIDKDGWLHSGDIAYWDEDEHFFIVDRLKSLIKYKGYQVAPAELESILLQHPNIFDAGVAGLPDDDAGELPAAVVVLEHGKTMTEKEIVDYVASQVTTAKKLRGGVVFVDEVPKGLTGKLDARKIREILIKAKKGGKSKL

On to `CC[C@@]1(c2ccc(N)cc2)CCC(=O)NC1=O`, for which the compound was called inactive in assay [1], in assay [3] and in assay [6]. Besides, the Potency entry (in [2]; in assay [7]; in assay [9]; in [10]; in the assay on 3D7; with C2A) was “inactive” in each case. For the same compound, the Potency result with CP211, in the assay with CP217, in the assay with CP252, in the assay with CP262, with CP286 and in the assay with ECU was “inactive” each time. The Potency in assay [4] is > 46 µM (inactive) and > 20.6 µM (inactive); in assay [5], > 46 µM (inactive) and > 20.6 µM (inactive). Also, the activity change, negative = inhibition in assay [8] was 0.179% (inactive). The values for the max response in assay [8] (setting [13]) and in [8] (setting [14]) were -3.22% and -2.21%, respectively. The activity, negative = inhibition in assay [11] (parasite line A) is 3.34% (inactive); in assay [11] (parasite line B), 3.27% (inactive).
Take `C=C1[C@@H]2C[C@@]3([C@H]1O)[C@H]1C[C@@H]4[C@@]5(C)CC[C@H](O)[C@]4([C@H]1N(CC)C5)[C@H]3C[C@H]2O`: the result in assay [1] and in [6] was inactive. In addition, the Potency entry in assay [2], in [7] and in assay [9] was “inactive” each time. The activity change, negative = inhibition in [12] is -13% (inactive); in [8], -1.27% (inactive). In addition, the Potency in [5] was > 20.6 µM (inactive). The max response was -11.5% in assay [8] (setting [13]) and -13.2% in assay [8] (setting [14]).
For `COC1=C[C@H]2C3=C([C@H]2C1=O)[C@H](NC(C)=O)CCc1cc(OC)c(OC)c(OC)c13`, the result in [1], in assay [3] and in assay [6] was inactive. For the same compound, the results for the activity change, negative = inhibition in assay [12] and in [8] were -4.77% (inactive) and 0.263% (inactive), respectively. In addition, the Potency in assay [5] is > 20.6 µM (inactive). Moreover, the Potency result in [7] and in assay [9] was “inactive” throughout. The max response is 1.69% in assay [8] (setting [13]) and 2.18% in [8] (setting [14]).
Consider `O=[N+]([O-])O[C@H]1CO[C@H]2[C@H]1OC[C@@H]2O[N+](=O)[O-]`, for which the call in assay [1] and in [6] was inactive. In addition, the Potency entry in [2] and in assay [7] was “inactive” in each case. In addition, the activity change, negative = inhibition was -5.68% (inactive) in assay [12] and -2.81% (inactive) in assay [8]. Also, the Potency in assay [4] and in assay [5] was > 20.6 µM (inactive) each time. For the same compound, the max response in assay [8] (setting [13]) was -2.42%; in assay [8] (setting [14]), -3.6%.
In the case of `C[C@H]1C(=O)O[C@@H]2CCN3CC=C(COC(=O)[C@@](C)(O)[C@@]1(C)O)[C@H]23`, the compound was classed as inactive in [1], in assay [3] and in assay [6]. Moreover, the Potency entry in [2], in assay [7] and in assay [9] was “inactive” throughout. Besides, the Potency in assay [4] and in [5] was > 20.6 µM (inactive) each time. The activity change, negative = inhibition in assay [8] is -2.11% (inactive). The max response in assay [8] (setting [13]) was determined as 4.14%; in assay [8] (setting [14]) it was 3.19%.
In the case of `CCN1C[C@@]2(COC)CC[C@H](OC)[C@]34[C@@H]1[C@]1(OCO[C@@]15C[C@@H](OC)C1C[C@H]3[C@H]5[C@@H]1OC)[C@H](O)[C@@H]24`, the call in assay [1], in assay [3] and in assay [6] was inactive. For the same compound, the activity change, negative = inhibition in assay [12] was -1.05% (inactive); in assay [8], -0.879% (inactive). Moreover, the Potency in assay [4] and in [5] was > 20.6 µM (inactive) throughout. The Potency entry in [7] and in [9] was “inactive” in each case. Besides, the max response is -14.7% in [8] (setting [13]) and -15% in assay [8] (setting [14]).
Regarding `CC1=CC(=O)C2=C(C)C[C@@H](O)[C@@H]3[C@@H](OC(=O)[C@H]3C)[C@H]12`, the compound was classed as inactive in assay [1], in [3] and in [6]. For the same compound, the activity change, negative = inhibition in assay [12] is -5.22% (inactive); in assay [8] it was -1.62% (inactive). Further, the Potency in assay [4] and in [5] was > 20.6 µM (inactive) throughout. Moreover, the Potency entry in assay [7] and in assay [9] was “inactive” throughout. Further, the results for the max response in [8] (setting [13]) and in assay [8] (setting [14]) were -12.9% and -12%, respectively.

For the origin of these results see PubChem BioAssay (NCATS).
